The list is not random: actives were taken first. Their share in the collection is about 28%.
PLK1 inh: human PLK1 kinase inhibitors, primary screen, biochemical, TR-FRET; Serine/threonine-protein kinase PLK1 (Homo sapiens), P53350; recombinant PLK1 kinase, TR-FRET peptide phosphorylation; inhibition, % at 10 µM; 0.53% of 97,000 active; AID 619, 2007;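 active = inhibition of 50% or more in the single-concentration screen; inactive = inhibition below 50%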;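 also: 0% = DMSO max control and 100% = H-89 dihydrochloride min control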
CYP2C19 act: human CYP2C19 activators, primary screen, biochemical, luminescence. AID 1025, 2008. recombinant CYP2C19, luciferin-H EGE luminescence; hits give high values; 0 = fully inhibited enzyme, 1 = untreated enzyme. Cytochrome P450 2C19 (Homo sapiens), P33261. activation factor at 5 µM. 96,000 tested, under 10 active;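 active = activation factor of at least 2 at 5 µM in the primary screen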;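 also: 0 = wells with 2.5 mM tranylcypromine and 1 = vehicle-only wells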
CYP2C9 inh: blockers of cytochrome P450 2C9 activity – biochemical, luminescence, ADME assay, primary screen; P11712; CYP2C9 Supersomes, luciferin-H conversion; inhibition, % at 5 µM; 20% of 96,000 active;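 active = blocking of liver enzyme CYP2C9 beyond about 50% at 5 µM, limit read from the data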
Target sequence (P11712 whole entry, looked up): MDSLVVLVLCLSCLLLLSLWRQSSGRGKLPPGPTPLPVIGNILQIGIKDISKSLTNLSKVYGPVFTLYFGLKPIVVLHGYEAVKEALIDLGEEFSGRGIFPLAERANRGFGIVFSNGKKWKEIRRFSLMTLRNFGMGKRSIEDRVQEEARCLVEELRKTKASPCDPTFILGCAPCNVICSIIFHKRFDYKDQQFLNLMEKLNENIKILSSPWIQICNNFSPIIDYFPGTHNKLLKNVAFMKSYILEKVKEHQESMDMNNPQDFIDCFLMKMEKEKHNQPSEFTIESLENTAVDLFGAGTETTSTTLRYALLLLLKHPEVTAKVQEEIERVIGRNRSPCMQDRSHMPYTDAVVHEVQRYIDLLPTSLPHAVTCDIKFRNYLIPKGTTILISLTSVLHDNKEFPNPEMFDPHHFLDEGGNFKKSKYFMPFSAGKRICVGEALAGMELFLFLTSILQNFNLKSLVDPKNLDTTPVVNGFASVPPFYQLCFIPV
CYP2C9 activ: human CYP2C9 activators, primary screen, biochemical, luminescence; recombinant CYP2C9, luciferin-H conversion; hits give high values; factor 1 = untreated enzyme, 0 = blocked; activation factor at 5 µM; 1.4% of 96,000 active; Cytochrome P450 2C9 (Homo sapiens), P11712;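 active = activation factor of 2 or more for CYP2C9 at a 5 µM dose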;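 also: 0 = sulfaphenazole-blocked wells and 1 = vehicle-only wells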
Plk1 PBD FP: Plk1 polo box domain binding inhibitors, primary screen, biochemical, fluorescence polarization; Plk1 PBD phosphopeptide binding; 0.13% of 97,000 active; Serine/threonine-protein kinase PLK1 (Homo sapiens), P53350; inhibition, %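 (tested at about 20 µM)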; in the data active = inhibition above about 34%, passing the limit was not always enough
CYP2C19 inh: blockers of cytochrome P450 2C19 activity – biochemical, luminescence, ADME assay, primary screen | P33261 | CYP2C19 Supersomes, luciferin-H EGE luminescence, 30 min | inhibition, % at 5 µM | 21% of 96,000 active;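 active = CYP2C19 inhibition above a set limit at 5 µM in the primary screen, cut at about 50% in these data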;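 also: plate controls were negative control wells for no effect and 2.5 mM tranylcypromine positive control for full effect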
Active calls of the source: *; nt = not tested or not shown.

SMILES	PLK1 inh	CYP2C19 act	CYP2C9 inh	CYP2C9 activ	Plk1 PBD FP	CYP2C19 inh
COc1ccc(CN2CCN(C(=O)c3cccs3)CC2)cc1	-22	0.4	10	0.9	-4	58*
CCN(CC)C(=O)CN(C#N)c1nc(NC(C)C)nc(NC(C)C)n1	-7	0.9	-8	1.1	-14	12
Cc1nn(CC(C)C)c(=S)[nH]c1=O	nt	0.9	36	0.6	nt	11
COCCNC(=O)COc1cc(=O)n(C)c2ccccc12	0	1.1	-9	1.1	22	-10
O=C(NCCCn1ccnc1)c1ccc(Br)o1	3	0.4	34	0.7	15	59*
CCOc1cc(C2Nc3cccc4cccc(c34)N2)ccc1O	11	0.3	38	0.6	8	69*
O=C(COC(=O)C1(c2ccccc2F)CCCC1)N1CCN(C(=O)c2ccco2)CC1	-3	1	5	1	-7	1
COc1ccc(NCc2nnc(SCC(=O)N3CCCc4ccccc43)n2C)cc1	nt	0.8	-9	1.1	nt	18
Cc1cccc(NC(=O)NNC(=O)c2cc(-c3ccccc3Cl)nc3ccccc23)c1	-1	0.6	62*	0.4	-13	38
O=C(COC(=O)c1cccc(C(=O)OCC(=O)NC2CCCCC2)n1)NC1CCCCC1	1	1	4	1	6	-5
CCOC(=O)C1=C(N)OC2=C(C(=O)CCC2)C1c1ccc(C)s1 (stereo not given)	nt	0.5	16	0.8	nt	53*
Cc1c(O)ccc(/C(Cc2ccc3ccccc3n2)=N\O)c1O	-12	0.3	88*	0.1	-22	66*
CCn1c(SCC(=O)c2cccs2)nnc1-c1ccco1	-9	0.2	13	0.9	19	76*
COc1ccc(N2CCN(c3ncnc4c3[nH]c3ccccc34)CC2)cc1	0	1.1	0	1	-11	-7
O=C(CCc1ccccc1)Nc1nnc(-c2cccs2)o1	62*	0.7	34	0.7	-21	31
CC(C)C1Cc2c(sc3[nH]c(=S)n(Cc4ccccc4)c(=O)c23)CO1 (stereo not given)	4	1	77*	0.2	12	4
O=C(O)c1cc(-c2ccncc2)nc2ccc(S(=O)(=O)N3CCOCC3)cc12	9	0.9	60*	0.4	16	7
CC(C)(C)c1ccc2c(c1)OCC(C(=O)O)O2 (stereo not given)	-4	0.6	11	0.9	3	37
Fc1ccc(COc2ccc(Br)cc2CNCc2ccncc2)cc1	-7	0	89*	0.1	-11	99*
O=c1[nH]c(SCc2ccccc2Cl)nc2c1CCCC2	-17	1	21	0.8	-15	-4
CCOc1ccc2nc(NCCNC(=O)C3CC3)c(C)cc2c1	nt	0.4	52*	0.5	nt	56*
O=C(O)c1ccc(Cl)c(S(=O)(=O)N2CCCCCC2)c1	nt	1	15	0.8	nt	0
Cc1ccc(C(=O)COC(=O)C2C3C=CC(C3)C2C(=O)OCC(=O)c2ccc(C)c(C)c2)cc1C (stereo not given)	-9	0.7	51*	0.5	0	29
O=C1CC(SC(=NCc2ccc3c(c2)OCO3)Nc2ccccc2)C(=O)N1c1ccccc1 (stereo not given)	-15	0.8	31	0.7	15	23
COCc1[nH]nc2c1C(c1ccc(OC)cc1)C(C#N)=C(N)O2 (stereo not given)	-5	0.7	37	0.6	-9	31
Cc1cc(Nc2ccccc2)n(C(=O)c2ccc(Cl)cc2)n1	0	nt	nt	nt	-14	nt
Cc1nc2ccc(S(=O)(=O)NC(C(=O)Nc3nccs3)C(C)C)cc2s1 (stereo not given)	nt	0.9	13	0.9	nt	11
O=C(NCCN1C(=O)CCC1=O)c1ccncc1	-12	0.9	30	0.7	-5	9

Screens deposited in PubChem by several laboratories.
